# According to PubChem BioAssay (Tox21):
# Results filed as inconclusive are left out. Where a call stands in place of a potency, no number is given. Calls of active or inactive are those of the source. Unless noted, the call rests on the fitted dose curve; in most records, active means well fitted curve in the direction sought with a large enough effect in the repeat runs; inconclusive means weak or mixed curves; inactive means no such curve, though single readings can be large; an effect the other way counts as inactive or inconclusive.
# Legend:
# [1] = qHTS assay to identify small molecule antagonists of the glucocorticoid receptor (GR) signaling pathway - cell viability counter screen (AID 720693); details: GR-bla HeLa viability, CellTiter-Glo luminescence, 18 h, with 5 nM dexamethasone present; series mostly up to 58.5 µM; further: nearly all actives have a fitted effect of over 55% in size
# [2] = qHTS assay for identifying genotoxic compounds that show differential cytotoxicity against isogenic chicken DT40 cell lines with known DNA damage response pathways - wild type cell line (AID 743012); details: DT40 wild type chicken cells viability, CellTiter-Glo, 40 h; series mostly up to 68.4 µM; further: nearly all actives have a fitted effect of over 60% in size; further: potency means the concentration at half of the fitted maximal effect
# Method in brief: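 Using parental DT40 (300 cells/well), compounds delivered in DMSO incubate 40 h at 37 C/5% CO2. CellTiter-Glo reagent then stands 30 min at room temperature, and luminescence gives cell viability.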
# [3] = qHTS assay for identifying genotoxic compounds that show differential cytotoxicity against isogenic chicken DT40 cell lines with known DNA damage response pathways - Rev3 mutant cell line (AID 743014); details: chicken DT40 Rev3-/- viability, CellTiter-Glo, 40 h; series mostly up to 68.4 µM; further: nearly all actives have a fitted effect of over 55% in size; further: potency means the concentration at half of the fitted maximal effect
# [4] = qHTS assay for identifying genotoxic compounds that show differential cytotoxicity against isogenic chicken DT40 cell lines with known DNA damage response pathways - Rad54/Ku70 mutant cell line (AID 743015); details: DT40 Rad54/Ku70 mutant viability, CellTiter-Glo, 40 h; series mostly up to 66.8 µM; further: nearly all actives have a fitted effect of over 60% in size; further: potency means the concentration at half of the fitted maximal effect
# [5] = qHTS assay to identify small molecule antagonists of the androgen receptor (AR) signaling pathway - cell viability counter screen (AID 743033; further: nearly all actives have a fitted effect of over 45% in size; further: potency means the concentration at half of the fitted maximal effect); details: AR-bla HEK293 viability, CellTiter-Glo luminescence, 16 h; series mostly up to 58.5 µM
# [6] = qHTS assay to identify small molecule antagonists of the androgen receptor (AR) signaling pathway using the MDA cell line - cell viability counter screen (AID 743041; further: nearly all actives have a fitted effect of over 45% in size; further: potency means the concentration at half of the fitted maximal effect); details: MDA-kb2 viability, CellTiter-Fluor, 16 h, cells co-treated with R1881 androgen agonist; series mostly up to 70.3 µM
# Method in brief: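 MDA-kb2 AR-luc cells (MMTV-luciferase, AR/GR responsive) treated with compounds plus R1881 agonist for 16 h at 37C. CellTiter-Fluor added at 15.5 h; fluorescence read after 30 min in the same wells.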
# [7] = qHTS assay to identify small molecule antagonists of the thyroid receptor (TR) signaling pathway - cell viability counter screen (AID 743064); details: GH3.TRE-Luc viability, CellTiter-Fluor, 24 h; series mostly up to 70.3 µM; further: nearly all actives have a fitted effect of over 50% in size; further: potency means the concentration at half of the fitted maximal effect
# Method in brief: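 GH3.TRE-Luc rat pituitary cells dosed after 4 hr plating, co-stimulated with T3 at 1 nM final, incubated 23.5 h at 37 C. Viability measured in the same wells by CellTiter-Fluor fluorescence after 30 min further at 37 C.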
# [8] = qHTS assay to identify small molecule antagonists of the thyroid receptor (TR) signaling pathway (AID 743065); details: GH3.TRE-Luc, T3-stimulated luciferase inhibition, 23.5 h; series mostly up to 70.3 µM; further: nearly all actives have a fitted effect of over 55% in size
# Method in brief: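 GH3.TRE-Luc rat pituitary cells (two TREs driving luciferase) were dosed with compound, then stimulated with 1 nM T3 (final) for 23.5 h at 37 C. ONE-Glo luminescence was the read-out, with CellTiter-Fluor fluorescence as the cytotoxicity counter-screen.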
# [9] = system: thyroid hormone receptor (rat, GH3 cells); assay: qHTS assay to identify small molecule agonists of the thyroid receptor (TR) signaling pathway (AID 743066; calls by dose curve); details: GH3.TRE-Luc cells, TR agonist luciferase, 24 h; series mostly up to 83.9 µM
# [10] = target: Estrogen receptor (Homo sapiens) (UniProt P03372); assay: qHTS assay to identify small molecule antagonists of the estrogen receptor alpha (ER-alpha) signaling pathway (AID 743069; active means well fitted curve in the direction sought with a large enough effect in the signal ratio in the repeat runs, not every such curve was filed as active; the % refers to the signal ratio); details: HEK293 ER-alpha-UAS-bla, beta-lactamase ratio, antagonist mode; series mostly up to 69.4 µM
# Method in brief: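 HEK293 ER-alpha-UAS-bla GripTite cells, held overnight in 2% charcoal-stripped FBS, 5,000 cells/well, preincubated 4 h, then compound plus 17beta-estradiol for 18 h at 37C. Beta-lactamase read by LiveBLAzer B/G FRET substrate, 2 h at room temperature.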
# [11] = qHTS assay to identify small molecule antagonists of the estrogen receptor alpha (ER-alpha) signaling pathway - cell viability counter screen (AID 743074; calls by dose curve;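 further: HEK293 cells carrying ER-alpha-UAS-bla reporter stimulated with 17beta-estradiol; nearly all actives have a fitted effect of over 45% in size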); details: ERalpha-bla HEK293 viability, CellTiter-Glo luminescence, 18 h; series mostly up to 69.4 µM
# [12] = target: Estrogen receptor (Homo sapiens) (UniProt P03372); assay: qHTS assay to identify small molecule agonists of the estrogen receptor alpha (ER-alpha) signaling pathway (AID 743075; calls by dose curve); details: HEK293 ER-alpha-UAS-bla, beta-lactamase FRET ratio, 18 h; series mostly up to 70.1 µM
# [13] = target: Estrogen receptor (Homo sapiens) (UniProt P03372); assay: qHTS assay to identify small molecule agonists of the estrogen receptor alpha (ER-alpha) signaling pathway using the BG1 cell line (AID 743079); details: BG1Luc4E2 cells, ERE-luciferase agonist, 22 h; series mostly up to 70.3 µM; further: nearly all actives have a fitted effect of over 20% in size
# [14] = qHTS assay to identify small molecule antagonists of the estrogen receptor alpha (ER-alpha) signaling pathway using the BG1 cell line (AID 743080; calls by dose curve;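 further: BG1 cells stimulated with 17beta-estradiol alongside compound; nearly all actives have a fitted effect of over 25% in size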; further: potency means the concentration at half of the fitted maximal effect); details: BG1Luc4E2 ERE-luciferase antagonist mode, luminescence; series mostly up to 70.3 µM
# Method in brief: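 Luminescence from a 4×ERE-luciferase reporter in BG1-Luc-4E2 cells served as read-out. Cells, pre-cultured 5 days in stripped-serum phenol-red-free medium, were exposed to compound with 17beta-estradiol co-stimulation for 21.5 h at 37 C.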
# [15] = qHTS assay to identify small molecule antagonists of the estrogen receptor alpha (ER-alpha) signaling pathway using the BG1 cell line - cell viability counter screen (AID 743081); details: BG1Luc4E2 viability, CellTiter-Fluor, 22 h; series mostly up to 70.3 µM;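 further: compound given together with 17beta-estradiol as the ER stimulus; nearly all actives have a fitted effect of over 45% in size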; further: potency means the concentration at half of the fitted maximal effect
# Aromatase (Homo sapiens) = Aromatase (Homo sapiens) (UniProt P11511); assay: qHTS assay to identify aromatase inhibitors (AID 743083); details: MCF-7 aro ERE, testosterone-driven ERE luciferase, 24 h; series mostly up to 70.3 µM; further: nearly all actives have a fitted effect of over 55% in size
# [16] = target: Androgen receptor (Homo sapiens) (UniProt P10275); assay: qHTS assay to identify small molecule antagonists of the androgen receptor (AR) signaling pathway (AID 743035; active means well fitted inhibition curve with a large enough effect in the signal ratio in the repeat runs, not every such curve was filed as active; the % refers to the signal ratio); details: HEK293 AR-UAS-bla, R1881-stimulated, beta-lactamase FRET, 16 h; series mostly up to 58.5 µM
# Method in brief: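 Using qHTS, AR-UAS-bla GripTite HEK293 cells received compound, then R1881, and were cultured 16 h at 37C/5% CO2 before a 2 h room-temperature LiveBLAzer B/G FRET substrate step and fluorescence measurement.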
# [17] = target: Androgen receptor (Homo sapiens) (UniProt P10275); assay: qHTS assay to identify small molecule agonists of the androgen receptor (AR) signaling pathway (AID 743036; active means well fitted activation curve with a large enough effect in the signal ratio in the repeat runs, with a control signal flat, not every such curve was filed as active; the % refers to the signal ratio); details: HEK293 AR-UAS-bla GripTite, beta-lactamase FRET ratio, 16 h; series mostly up to 62.4 µM
# Method in brief: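 AR-UAS-bla HEK293 cells, plated 4 h before dosing, were treated with compound for 16 h at 37C. beta-Lactamase reporter read after 2 h with LiveBLAzer B/G FRET substrate at room temperature.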
# [18] = target: Androgen receptor (Homo sapiens) (UniProt P10275); assay: qHTS assay to identify small molecule agonists of the androgen receptor (AR) signaling pathway using the MDA cell line (AID 743040; further: nearly all actives have a fitted effect of over 20% in size; further: potency means the concentration at half of the fitted maximal effect); details: MDA-kb2 AR-luc cells, MMTV luciferase, 16 h; series mostly up to 70.3 µM
# Method in brief: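 MDA-kb2 breast carcinoma cells carrying MMTV-luciferase (responsive to AR and GR), plated 5 h then treated 16 h with compounds at 37C, 0% CO2. Read-out was ONE-Glo luminescence after 30 min at room temperature.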
# [19] = target: Androgen receptor (Homo sapiens) (UniProt P10275); assay: qHTS assay to identify small molecule antagonists of the androgen receptor (AR) signaling pathway using the MDA cell line (AID 743042; further: nearly all actives have a fitted effect of over 55% in size; further: potency means the concentration at half of the fitted maximal effect); details: MDA-kb2 AR-luc, MMTV luciferase, R1881 antagonist, 16 h; series mostly up to 70.3 µM
# Method in brief: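 MDA-kb2 breast carcinoma cells carrying MMTV-luciferase (AR/GR responsive) were co-treated with compounds and the agonist R1881 for 16 h at 37C. Inhibition read as ONE-Glo luminescence; CellTiter-Fluor fluorescence measured in parallel for cytotoxicity.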
# Sequence of Estrogen receptor (Homo sapiens) (P03372 whole entry, looked up): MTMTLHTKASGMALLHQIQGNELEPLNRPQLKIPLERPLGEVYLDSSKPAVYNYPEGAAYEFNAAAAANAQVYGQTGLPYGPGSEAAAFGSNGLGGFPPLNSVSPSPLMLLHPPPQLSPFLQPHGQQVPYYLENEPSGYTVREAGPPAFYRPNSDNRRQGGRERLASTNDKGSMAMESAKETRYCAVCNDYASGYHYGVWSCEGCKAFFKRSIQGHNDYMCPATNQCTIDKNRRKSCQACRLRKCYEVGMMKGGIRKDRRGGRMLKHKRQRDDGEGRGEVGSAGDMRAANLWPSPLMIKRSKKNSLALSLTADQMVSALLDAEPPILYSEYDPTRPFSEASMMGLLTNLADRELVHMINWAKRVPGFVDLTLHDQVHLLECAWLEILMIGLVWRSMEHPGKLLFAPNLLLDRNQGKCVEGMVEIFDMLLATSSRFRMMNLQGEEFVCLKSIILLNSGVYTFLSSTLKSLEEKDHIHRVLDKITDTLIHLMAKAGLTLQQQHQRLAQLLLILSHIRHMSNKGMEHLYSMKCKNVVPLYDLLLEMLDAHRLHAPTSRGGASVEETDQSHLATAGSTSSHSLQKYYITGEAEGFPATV
# Sequence of Androgen receptor (Homo sapiens) (P10275 whole entry, looked up): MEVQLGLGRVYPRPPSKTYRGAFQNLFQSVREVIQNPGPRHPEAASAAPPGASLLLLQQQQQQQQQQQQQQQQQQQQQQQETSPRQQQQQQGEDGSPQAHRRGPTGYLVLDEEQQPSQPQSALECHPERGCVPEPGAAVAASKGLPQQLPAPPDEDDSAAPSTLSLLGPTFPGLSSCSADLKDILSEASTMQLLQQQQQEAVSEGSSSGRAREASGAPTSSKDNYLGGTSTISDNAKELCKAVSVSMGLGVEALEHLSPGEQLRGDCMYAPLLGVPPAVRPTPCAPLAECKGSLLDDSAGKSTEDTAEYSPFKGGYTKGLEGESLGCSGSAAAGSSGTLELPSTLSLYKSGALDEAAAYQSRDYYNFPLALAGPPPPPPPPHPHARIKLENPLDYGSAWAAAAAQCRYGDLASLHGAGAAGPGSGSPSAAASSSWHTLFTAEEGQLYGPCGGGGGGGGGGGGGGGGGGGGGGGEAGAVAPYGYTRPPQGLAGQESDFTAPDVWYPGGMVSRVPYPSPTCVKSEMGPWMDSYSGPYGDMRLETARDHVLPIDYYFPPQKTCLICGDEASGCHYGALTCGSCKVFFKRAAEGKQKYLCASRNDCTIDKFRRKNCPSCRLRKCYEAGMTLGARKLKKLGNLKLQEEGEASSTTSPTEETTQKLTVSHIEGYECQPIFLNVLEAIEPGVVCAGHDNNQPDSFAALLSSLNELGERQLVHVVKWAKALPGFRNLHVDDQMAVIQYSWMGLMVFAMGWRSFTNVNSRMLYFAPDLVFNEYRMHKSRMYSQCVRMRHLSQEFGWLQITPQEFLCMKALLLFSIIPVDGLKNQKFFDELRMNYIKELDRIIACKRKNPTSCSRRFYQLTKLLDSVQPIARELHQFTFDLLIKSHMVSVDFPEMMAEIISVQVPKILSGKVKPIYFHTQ
# Sequence of Aromatase (Homo sapiens) (P11511 whole entry, looked up): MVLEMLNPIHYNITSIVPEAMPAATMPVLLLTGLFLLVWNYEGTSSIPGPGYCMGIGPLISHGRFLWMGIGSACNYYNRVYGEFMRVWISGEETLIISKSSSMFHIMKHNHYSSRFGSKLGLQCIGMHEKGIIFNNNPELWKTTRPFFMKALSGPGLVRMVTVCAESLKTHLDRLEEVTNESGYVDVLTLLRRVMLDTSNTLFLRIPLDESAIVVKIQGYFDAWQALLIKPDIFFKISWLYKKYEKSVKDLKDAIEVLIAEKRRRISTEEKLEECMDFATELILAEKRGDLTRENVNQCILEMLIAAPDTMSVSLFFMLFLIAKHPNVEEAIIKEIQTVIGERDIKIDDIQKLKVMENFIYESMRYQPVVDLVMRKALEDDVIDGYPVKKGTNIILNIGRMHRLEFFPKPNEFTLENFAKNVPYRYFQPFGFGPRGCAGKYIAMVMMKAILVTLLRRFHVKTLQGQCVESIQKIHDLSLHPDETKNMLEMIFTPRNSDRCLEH
SMILES,Potency [1],Potency [2],Potency [3],Potency [4],Potency [5],Potency [6],Potency [7],Potency [8],Potency [9],Potency [10],Potency [11],Potency [12],Potency [13],Potency [14],Potency [15],Potency (Aromatase (Homo sapiens)),Potency [16],outcome [17],Potency [18],Potency [19]
N#CCc1ccccc1,inactive,inactive,inactive,inactive,inactive,inactive,inactive,inactive,inactive,inactive,inactive,inactive,inactive,inactive,inactive,inactive,,,,
BrCC(Br)C1CCC(Br)C(Br)C1 (stereo unspecified),inactive,inactive,inactive,inactive,inactive,inactive,68.2 µM (active),,inactive,,inactive,,,,inactive,inactive,inactive,inactive,1.36 µM (active),inactive
O=NN1CCCCCC1,inactive,inactive,inactive,inactive,inactive,inactive,inactive,inactive,inactive,inactive,inactive,inactive,inactive,inactive,inactive,inactive,inactive,inactive,inactive,inactive
CCOc1nc(F)cc2nc(S(=O)(=O)Nc3c(Cl)cccc3Cl)nn12,inactive,inactive,inactive,inactive,inactive,inactive,inactive,inactive,inactive,inactive,inactive,inactive,inactive,inactive,inactive,inactive,,,,
Cc1ccc2ccccc2c1,inactive,inactive,inactive,inactive,inactive,inactive,inactive,inactive,inactive,inactive,inactive,inactive,inactive,inactive,inactive,inactive,inactive,inactive,inactive,inactive
CCCCCCCCCCOC(=O)c1ccccc1C(=O)OCCCCCCCCCC,inactive,inactive,inactive,inactive,inactive,inactive,inactive,,,,inactive,inactive,inactive,,inactive,inactive,,inactive,inactive,
C=C(C#N)CCC#N,inactive,inactive,inactive,inactive,inactive,inactive,inactive,inactive,inactive,inactive,inactive,inactive,inactive,inactive,inactive,inactive,,,,
CN(N=O)c1ccc([N+](=O)[O-])cc1,inactive,inactive,inactive,inactive,inactive,inactive,inactive,inactive,inactive,inactive,inactive,inactive,inactive,inactive,inactive,inactive,,,,
COC(=O)c1cncn1C(C)c1ccccc1 (stereo unspecified),inactive,inactive,inactive,inactive,inactive,inactive,inactive,inactive,inactive,inactive,inactive,inactive,inactive,inactive,inactive,inactive,,,,
COP(=S)(OC)Oc1cc(Cl)c(I)cc1Cl,inactive,inactive,inactive,inactive,inactive,inactive,inactive,,inactive,,inactive,,,,inactive,inactive,,,inactive,inactive
CC(=O)CCC(C)=O,inactive,inactive,inactive,inactive,inactive,inactive,inactive,inactive,inactive,inactive,inactive,inactive,inactive,inactive,inactive,inactive,,,,
Cl/C=C\C[N+]12CN3CN(CN(C3)C1)C2,inactive,48.6 µM (active),30.6 µM (active),43.3 µM (active),inactive,inactive,inactive,,inactive,inactive,inactive,inactive,inactive,inactive,inactive,,,inactive,inactive,inactive
ClC=C(Cl)Cl,inactive,inactive,inactive,inactive,inactive,inactive,inactive,inactive,inactive,inactive,inactive,inactive,inactive,inactive,inactive,inactive,,,,
Cc1ccc(-c2c(Cl)nc(C#N)n2S(=O)(=O)N(C)C)cc1,inactive,61.1 µM (active),61.1 µM (active),61.1 µM (active),43.6 µM (active),,54.4 µM (active),,,,,,,54.4 µM (active),inactive,,,,inactive,54.4 µM (active)
CC1CC(CC2CCC(N)C(C)C2)CCC1N (stereo unspecified),inactive,7.82 µM (active),2.47 µM (active),9.85 µM (active),inactive,31.1 µM (active),,,inactive,inactive,inactive,inactive,inactive,,31.1 µM (active),inactive,,inactive,inactive,inactive
Brc1ccccc1,inactive,inactive,inactive,inactive,inactive,inactive,inactive,inactive,inactive,inactive,inactive,inactive,inactive,,inactive,inactive,inactive,inactive,inactive,inactive
